HCV inh – HCV inhibition. Huh7.5.1 HCVcc-Cre infection, luciferase reporter, 44 h. Potency, µM (doses to about 41.8 µM), without a hit: at the top dose activity change, negative = inhibition, usual class: inhibitors. 340,000 compounds, 3.4% hits. AID 651820; also: potency is read from the fitted curve at half-maximal effect; % is scaled to controls: 0 for no effect and ±100 for the full control effect
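After 44 h co-culture of compound, cells and HCVcc-Cre (~0.5 moi), substrate is added for 15 min at room temperature and luciferase measured over 15 sec. Cells were seeded at 1,000/well and pre-cultured 4 h.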
Pf growth 96h – P. falciparum growth inhibition at 96 hour, primary screen for plastid delayed-death inhibitors. P. falciparum luciferase reporter growth, 96 h. Potency, µM (top dose mostly 28.7 µM), inactives show top-dose activity change, negative = inhibition, most hits filed as inhibitors. 320,000 compounds, 6.9% hits. AID 504834; also: potency is read from the fitted curve at half-maximal effect; % is scaled to controls: 0 for no effect and ±100 for the full control effect
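96 h incubation, 37 C, 5% CO2, of luciferase-reporter P. falciparum-infected RBCs (2% hematocrit, 0.05% parasitemia final) with test compounds; endpoint luminescence.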
HCMV antiviral – human cytomegalovirus inhibition; HFF cells, HCMV-luciferase reporter, 72 h; active compounds read low; activity change, negative = inhibition, % at 57.5 µM; 410,000 compounds, 4.5% hits; in the data active = activity change below about -60%; inconclusive = no clear call, values can overlap the other calls; inactive = above about -39%; also: % is scaled to controls: 0 for no effect and ±100 for the full control effect
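Human foreskin fibroblasts infected with luciferase-reporter HCMV at MOI 1 PFU/cell, compounds at two doses. Luciferase measured 72 h post infection; normalized to buffer-only basal and Salinomycin (10uM) controls.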
Cycloheximide cs – counter-screen for Shiga toxin inhibitors: cycloheximide protein synthesis inhibition. cell reporter, cycloheximide protein synthesis inhibition counterscreen. max response, %. 300,000 compounds, 12% hits. AID 2314; in the data active = max response mostly above about 13%, no sharp cut-off; inactive = mostly below about 14%; also: read at 38.3 µM for the half of the compounds with a filed dose; 0% is about no effect
Shiga inhibitor – Shiga toxin inhibition; Vero cells, Shiga toxin protein synthesis inhibition reporter; inhibition, % at 38.7 µM; 290,000 compounds, 9.2% hits; AID 2315; in the data active = inhibition mostly above about 28%, no sharp cut-off; inactive = mostly below about 43%; also: 0% is about no effect
Pf growth 48h – P. falciparum growth inhibition at 48 hours (one generation) | P. falciparum luciferase growth in erythrocytes, 48 h | Potency, µM (doses to about 28.7 µM), inactives show top-dose activity change, negative = inhibition, actives largely listed as inhibitors | 310,000 compounds, 5.9% hits | AID 504832; also: potency is read from the fitted curve at half-maximal effect; % is scaled to controls: 0 for no effect and ±100 for the full control effect
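Firefly luciferase activity from engineered P. falciparum reports growth; inhibitors lower the luminescent signal. Cultures contained 2% hematocrit erythrocytes at 0.1% final parasitemia.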
The depositor's hits bear a star; ? = inconclusive; . = no result given; + = active, no number; [ ] = another dose, or the depositor's remark. Shown are actives, neighbours in structure and some others; about 21% of the full set was active somewhere. Unless noted, calls follow the shape of the dose curve; as a rule, active = well fitted inhibition curve with a large enough effect; inconclusive = small, poorly fitted or top-dose-only effect, or another doubt; inactive = no such curve, though single readings can be large or run the other way.

SMILES	HCV inh	Pf growth 96h	HCMV antiviral	Cycloheximide cs	Shiga inhibitor	Pf growth 48h
CS(=O)(=O)c1ccc(Cl)c(NC(=O)COc2ccc3c(c2)CCC3)c1	2.2%[8.37 µM]	-11.6%	-33.1	.	.	12.6%
CC(Nc1cccc([N+](=O)[O-])c1)C(=O)Nc1ccc(S(=O)(=O)N2CCCC2)cc1 (centres undefined)	-4.5%	?	-20.6	.	.	?
O=[N+]([O-])c1cccc(CNC2CCCCCC2)c1	15.9%	18.4%	-30.8	-3.7	-5.6	-4.5%
S=C1NNC2(NN1)C1CC3CC(C1)CC2C3	-0.9%	-14.0%	55.5	31.7*	44.7*	-14.5%
Cc1ccc(NC(=O)CCS(=O)(=O)c2ccccc2)cc1S(=O)(=O)N1CCOCC1	-5.4%	?	3.1	-2.0	9.5	-19.8%
CC(C)CN(C(=O)/C=C/c1nc2ccccc2s1)C1CCS(=O)(=O)C1 (centres undefined)	?	7.38µM*	-32.1	.	.	?
Cc1cccc(-n2c(C)cc(/C=N/NC(=O)c3cccc([N+](=O)[O-])c3C)c2C)c1	?	-5.2%	-11.5	0.6	21.7	?
COc1ccc(/C=C(\C#N)C(=O)NCC(c2ccc(F)cc2)N2CCOCC2)cc1 (centres undefined)	-3.9%	?	-38.4	4.4	-10.6	?
Cc1ccccc1Nc1nnc(-c2ccc(C)c(S(=O)(=O)NCC3CCCO3)c2)c2ccccc12 (centres undefined)	.	.	-75.9*	.	.	.
CCOC(=O)c1c(C)sc(-c2c(-c3ccccc3)[nH]c3[nH]c(=O)[nH]c(=O)c23)c1O	.	.	6.5	.	.	.
Cn1cc(C(=O)NCc2cccnc2)c(=O)c2cc(S(=O)(=O)N3CCCCCC3)ccc21	.	6.57µM*	.	-1.9	-9.5	2.2%
COc1cc(C(=O)NC(c2ccccc2Cl)c2cc(Cl)c3cccnc3c2O)cc(OC)c1OC (centres undefined)	.	.	-79.3*	.	.	.
Cc1ccc(NC(=O)c2ccc(S(=O)(=O)NCc3ccco3)cc2)cc1	-3.8%	?	-7.7	6.3	-2.6	2.8%
COC(=O)c1cc(C(=O)OCC(=O)N2CCCCC2)cc([N+](=O)[O-])c1	2.6%	.	12.4	.	.	.
COc1ccc(NS(=O)(=O)c2ccc(-c3coc(C)n3)cc2)cc1OC	?	?	-92.4*	8.1	-1.0	-22.9%
COc1cc(C=C2C(=O)NC(=O)NC2=O)ccc1OCc1ccc([N+](=O)[O-])cc1	-4.4%	-3.2%	-30.3	59.2*	101.7*	24.9%
C/C(=N\NC(=S)Nc1ccccc1)c1c(O)n(C)c(=O)n(C)c1=O	0.3%	7.4%	-18.6	42.3*	+	36.1%
O=S(=O)(Cc1nnnn1-c1ccccc1)c1ccc(F)cc1	10.1%	-8.8%	4.6	-0.3	-2.9	-0.5%
CSCC[C@H](NC(=O)[C@H](CC(C)C)NC(=O)CNC(=O)[C@H](Cc1ccccc1)NC(=O)[C@H](Cc1ccccc1)NC(=O)[C@H](CCC(N)=O)NC(=O)[C@H](CCC(N)=O)NC(=O)[C@@H]1CCCN1C(=O)[C@H](CCCCN)NC(=O)[C@@H]1CCCN1C(=O)[C@@H](N)CCCN=C(N)N)C(N)=O	.	.	.	-7.3	-3.0	.
COc1cc(CN(C2CCCCC2)S(=O)(=O)c2ccc(S(=O)(=O)N(C)C3CCCCC3)cc2)cc(OC)c1OC	9.5%	8.28µM*	-38.2	0.9	-10.5	?
CCC1CN(C(=O)N2CCC(C(=O)NCc3ccc(N(C)C)cc3)CC2)c2ccccc2O1 (centres undefined)	.	.	64.8	.	.	.
Cc1ccc(-n2ncc(C(=O)Nc3cc(Cl)ccc3C)c2C2CCNCC2)cc1C	-11.2%	-12.3%	-91.2*	-2.3	0.2	?
Cc1ccc([N+](=O)[O-])c(NC2OC(CO)C(O)C2O)c1 (centres undefined)	25.4%	5.22µM*	63.4	-4.1	34.0	-18.1%
COc1ccc(NC(=O)Nc2ccc3nonc3c2)cc1	0.6%	126.5%	-11.1	34.2*	66.5*	103.5%
Cc1ccc(S(=O)(=O)N(C)C)cc1NC(=S)N(CCC#N)Cc1cccnc1	-5.7%	-11.2%	-23.8	-8.8	-9.9	9.7%
SMILES	HCV inh	Pf growth 96h	HCMV antiviral	Cycloheximide cs	Shiga inhibitor	Pf growth 48h
Cc1ccc(S(=O)(=O)N2CCOCC2)cc1NC(=O)CSc1ncccn1	1.7%	3.6%	-6.3	.	.	?
COc1cc(NC(=O)CN(C)S(=O)(=O)c2ccc(-c3ccc(=O)[nH]n3)s2)cc(OC)c1	10.9%	37.7%	12.7	2.7	-16.5	?
CCCCC(=O)Nc1ccc(OCc2cc(=O)n3c(C)csc3n2)cc1	.	.	-11.8	.	.	.
Cc1cc(/C=C2\NC(=O)NC2=O)c(C)n1-c1cccnc1	9.9%	30.3%	15.0	2.6	14.9	26.4%
COc1cccc(N2CC(C(=O)Nc3nnc(SCCC4OCCO4)s3)CC2=O)c1 (centres undefined)	-7.3%	9.28µM*	55.6	1.5	-8.3	-21.3%
CCc1nc2ccc(C(=O)N3CCN(S(=O)(=O)CC)CC3)cn2c1N(CCC(C)C)CCN(C)C	.	.	17.3	.	.	.
Cc1ccccc1NC(=O)CCC(=O)N1CCSc2ccccc21	.	.	-19.2	.	.	.
